Test results published in PubChem BioAssay (NCI).
About 83,000 compounds went through this panel and 20% of them were active in at least one assay; those are over-represented in the sample as a whole.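 Results are percent growth after 48 hours of single-concentration exposure. 100 means growth as in untreated cells, lower positive values show inhibition; negative values down to -100 show cell death.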 Active and inactive are the calls of the source. The calls were made as follows: active = growth percent below 10; inactive = the rest.

How the values were obtained:
Assay in all cases: NCI-60 one-dose screen, 48 h (100 = growth as untreated, 0 = no growth, -100 = all killed)
Details in all cases: 10 µM
SK-MEL-2 melanoma = system: SK-MEL-2 melanoma
EKVX NSCLC = system: EKVX NSCLC
UO-31 renal = system: UO-31 renal
TK-10 renal = system: TK-10 renal
CAKI-1 renal = system: CAKI-1 renal
A498 renal = system: A498 renal
CCRF-CEM leukemia = system: CCRF-CEM leukemia
MOLT-4 leukemia = system: MOLT-4 leukemia
ACHN renal = system: ACHN renal
SN12C renal = system: SN12C renal

Measured: growth

COc1cccc(/C=C2\N=C(C)N(CCc3ccc(S(N)(=O)=O)cc3)C2=O)c1
inactive: SK-MEL-2 melanoma 109% | EKVX NSCLC 95.6% | UO-31 renal 90.9% | TK-10 renal 97.6% | CAKI-1 renal 78.8% | A498 renal 101% | CCRF-CEM leukemia 96.4% | MOLT-4 leukemia 97.8%

CN(C(=O)c1ccc(C(F)(F)F)cc1C(F)(F)F)c1sc2c(c1C#N)CCC(=O)C2
active: CCRF-CEM leukemia -0.48%
inactive: SK-MEL-2 melanoma 96.8% | EKVX NSCLC 73.7% | UO-31 renal 62.4% | TK-10 renal 94.2% | ACHN renal 82.7% | CAKI-1 renal 61.3% | A498 renal 125% | MOLT-4 leukemia 36.4%

Cc1ccc(-c2ccc(SCC(=O)Nc3ccc(Cl)c(C(F)(F)F)c3)nn2)cc1
active: MOLT-4 leukemia 8.91%
inactive: SK-MEL-2 melanoma 12.8% | EKVX NSCLC 36.7% | SN12C renal 35.2% | TK-10 renal 59.8% | ACHN renal 43.4% | CAKI-1 renal 41.7% | CCRF-CEM leukemia 19.8%

COc1ccc2[nH]c(O)c(N=NC(=O)COc3ccc(NC(=O)Nc4ccc(Cl)c(Cl)c4)cc3)c2c1
active: SN12C renal -42% | A498 renal -1.89%
inactive: SK-MEL-2 melanoma 14.5% | UO-31 renal 111% | TK-10 renal 15.5% | ACHN renal 57% | CAKI-1 renal 60.7% | CCRF-CEM leukemia 20.8%

O=c1cc(-c2ccccc2)oc2cc(OCCCCNCc3ccccc3)cc(O)c12
inactive: SK-MEL-2 melanoma 53.1% | EKVX NSCLC 25.1% | UO-31 renal 37% | TK-10 renal 78.9% | ACHN renal 59.9% | CAKI-1 renal 25.7% | A498 renal 37.6%
active: CCRF-CEM leukemia 2.88% | MOLT-4 leukemia -0.919%

CC(=O)c1ccc(NC(=O)NCn2c(=O)[nH]c3ccccc3c2=O)cc1
inactive: SK-MEL-2 melanoma 106% | SN12C renal 94.2% | UO-31 renal 73.7% | TK-10 renal 105% | ACHN renal 99.2% | CAKI-1 renal 91.2% | A498 renal 98.1% | CCRF-CEM leukemia 91.6%

N#Cc1c(NC(=O)c2ccc(C(F)(F)F)cc2)sc2c1CCC(O)=C2
active: SK-MEL-2 melanoma 8.44% | CCRF-CEM leukemia 6.68%
inactive: EKVX NSCLC 16.9% | UO-31 renal 23.9% | TK-10 renal 71.9% | ACHN renal 44.1% | CAKI-1 renal 31.9% | A498 renal 74.2% | MOLT-4 leukemia 13.8%

COc1ccc(C(=O)Nc2sc3c(c2C#N)CCC(=O)C3)cc1C(F)(F)F
active: SK-MEL-2 melanoma -17.6% | EKVX NSCLC -0.293% | UO-31 renal -18.2% | ACHN renal -29.9% | CAKI-1 renal -28.1% | CCRF-CEM leukemia 5.05% | MOLT-4 leukemia 3.42%
inactive: TK-10 renal 15.1% | A498 renal 63.3%

COc1ccc(C=CC(=O)c2ccc(-n3c(C)nc4c(cnn4-c4ccccc4)c3=O)cc2)cc1
inactive: SK-MEL-2 melanoma 70.6% | EKVX NSCLC 42.9% | SN12C renal 81.6% | TK-10 renal 86.8% | ACHN renal 71% | CAKI-1 renal 75% | A498 renal 104% | CCRF-CEM leukemia 46.4% | MOLT-4 leukemia 44.7%

O=c1[nH]n(C(=S)N/N=C/c2ccc(F)cc2)c(=O)c2ccccc12
inactive: SK-MEL-2 melanoma 82.7% | EKVX NSCLC 88.2% | SN12C renal 71.2% | TK-10 renal 102% | CAKI-1 renal 82% | CCRF-CEM leukemia 12.8% | MOLT-4 leukemia 10.7%
